One may read the AC50 as the midpoint of the concentration-response curve, whichever way the signal moves.

More than one record can exist for a structure, and the calls need not agree. Activity calls are given as the source filed them. The calls were made as follows: active = hit-call score of the fitted dose curve at least 0.9, where 1 is the maximum; inactive = score below 0.9.

Results on 39 compounds are retold here after PubChem BioAssay (EPA / NIEHS).

Chain of Hepatocyte nuclear factor 6 (Homo sapiens) (Q9UBC0 whole entry, looked up): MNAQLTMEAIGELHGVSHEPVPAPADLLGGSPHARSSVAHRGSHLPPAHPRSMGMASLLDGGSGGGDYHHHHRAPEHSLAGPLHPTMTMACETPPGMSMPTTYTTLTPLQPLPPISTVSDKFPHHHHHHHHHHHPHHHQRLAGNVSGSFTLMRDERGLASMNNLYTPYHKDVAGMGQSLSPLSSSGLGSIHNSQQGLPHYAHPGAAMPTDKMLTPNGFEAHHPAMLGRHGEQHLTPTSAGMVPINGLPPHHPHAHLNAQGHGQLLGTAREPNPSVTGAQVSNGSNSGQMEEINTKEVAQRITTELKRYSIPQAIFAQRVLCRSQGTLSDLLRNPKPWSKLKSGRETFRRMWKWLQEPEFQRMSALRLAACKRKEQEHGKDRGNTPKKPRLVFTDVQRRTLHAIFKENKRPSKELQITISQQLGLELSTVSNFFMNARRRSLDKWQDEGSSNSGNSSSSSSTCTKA

This assay addresses Hepatocyte nuclear factor 6 (Homo sapiens) (UniProt Q9UBC0). Briefly: ATG_HNF6_CIS: Attagene CIS-FACTORIAL HepG2 Assay for human Hepatocyte Nuclear Factor 6 (HNF6) (AID 2282952). The conditions noted are these: HepG2 Attagene cis-factorial HNF6 reporter transcription; actives raise or lower the signal. The procedure:
ATG_CIS is a cell-based, multiplexed-readout assay that uses HepG2, a human liver cell line, with measurements taken at 24 hours after chemical dosing in a 24-well plate.ATG_HNF6_CIS is one of 52 assay component(s) measured or calculated from the ATG_CIS assay. It is designed to make measurements of mRNA induction, a form of inducible reporter, as detected with fluorescence intensity signals by Reverse transcription polymerase chain reaction (RT-PCR) and Capillary electrophoresis technology.Data from the assay component ATG_HNF6_CIS was analyzed into 1 assay endpoint. This assay endpoint, ATG_HNF6_CIS, was analyzed with bidirectional fitting relative to DMSO as the negative control and baseline of activity. Using a type of inducible reporter, measures of mRNA for gain or loss-of-signal activity can be used to understand the reporter gene at the transcription factor-level as they relate to the gene ONECUT1. Furthermore, this assay endpoint can be referred to as a primary readout, because this assay has produced multiple assay endpoints where this one serves a reporter gene function. To generalize the intended target to other relatable targets, this assay endpoint is annotated to the dna binding intended target family, where the subfamily is homeobox protein.
Human liver HepG2 cells are transiently transfected with multiple reporter transcription units (MRTUs) in 6-well plates using FuGene 6 reagent (Roche; 3 ml FuGene/1 mg DNA). The MRTU constructs are regulated by a cis-regulating element (promoter). […] A major difference between the CIS and TRANS system is that in CIS activities of endogenous TFs are measured, whereas the TRANS assay evaluates changes in activities of exogenous, chimeric NR-Gal4 proteins. […] At the end of 24 hour incubation, total RNA was isolated using TriZol reagent (Invitrogen). The isolated RNA is then reverse-transcribed using oligo(dT) primer and Mo-MLV reverse transcriptase (Invitrogen) with DNAse I (Ambion) treatment for 30 min. The one-tenth of the produced cDNA was amplified by PCR using Taq DNA polymerase (Invitrogen) and two reporter sequence-specific primers. The PCR products were fluorescently labeled by primer extension with 6-arboxyfluorescein (6-FAM) 5'-labeled reporter sequence-specific primer (2 min at 95 C, 20 s at 68 C and 10 min at 72 C) and these products were digested with 5U of HpaI (New England Biolabs) for 2h at 37 C. The fragments were purified using Qiaquick PCR columns (Qiagen), analyzed on an ABI 3130xL genetic analyzer (Applied Biosystems) with peak positions identified by using a set of X-rhodamine (ROX)-labeled MapMarker1000 molecular weight standards (BioVentures). The raw capillary electrophoresis data was processed using Attagraph software (Attagene).
Take `O=C(Cl)C(F)(F)C(F)(F)C(F)(F)C(F)(F)C(F)(F)C(F)(F)C(F)(F)C(F)(F)F`: the outcome was inactive.
Consider `CCN(CC)c1ccc2c(C)cc(=O)oc2c1`, for which the compound was classed as inactive.
For `CCCCCC=O`, the outcome was inactive.
On to `FC(F)(F)C(F)(F)C(F)(F)C(F)(F)C(F)(F)C(F)(F)C(F)(F)Br`, for which the compound was called inactive.
Take `CO[Si](OC)(c1ccccc1)c1ccccc1`: the result was inactive.
As to `C=CC(=O)OCC(F)(F)C(F)(F)C(F)(F)C(F)(F)C(F)(F)C(F)(F)C(F)(F)F`, the compound was called inactive.
Regarding `CCCCNc1ccccc1`, the compound was classed as inactive.
As to `CCc1ccc(C(c2ccc(CC)cc2)C(Cl)Cl)cc1`, the result was inactive.
Take `OCC(F)(F)C(F)(F)C(F)(F)F`: the compound was classed as inactive.
With `OCC(F)(F)C(F)(F)C(F)(F)C(F)F`, the compound was called inactive.
Take `OCC(F)(F)C(F)(F)C(F)(F)C(F)(F)C(F)(F)C(F)F`: the result was inactive.
Turning to `CCCCCCOC(=O)c1ccccc1O`, the outcome was inactive.
For `Cc1ccc(S(=O)(=O)OCC(F)(F)C(F)(F)C(F)(F)C(F)(F)C(F)(F)C(F)F)cc1`, the result was inactive.
Consider `CCCCC(CC)COP(=O)(O)OCC(CC)CCCC` (stereo not given), for which the compound was classed as inactive.
As to `Oc1ccc(Nc2ccccc2)cc1`, the result was inactive.
`CC(C)(C)C(=O)CC(=O)C(F)(F)C(F)(F)C(F)(F)F`: the compound was called inactive.
Consider `CCN(Cc1cccc(S(=O)(=O)O)c1)c1ccc(C(=C2C=CC(=[N+](CC)Cc3cccc(S(=O)(=O)O)c3)C=C2)c2ccc(O)cc2S(=O)(=O)[O-])cc1`, for which the compound was called inactive.
On to `CCCCCCCOC(=O)c1ccccc1C(=O)OCCCCCCC`, for which the call was inactive.
Take `O=C(O)C(F)(F)C(F)(F)OC(F)(F)F`: the call was inactive.
As for `OCCCC(F)(F)C(F)(F)C(F)(F)C(F)(F)C(F)(F)C(F)(F)C(F)(F)F`, the call was inactive and the AC50 was 83 µM (active).
For `C1COCCN1`, the compound was classed as inactive.
For the compound `CC(C)c1ccccc1N`, the call was inactive.
With `O=C(O)C=C(C(F)(F)F)C(F)(F)F`, the result was inactive.
On the same count and under the same terms, to `O[Si](c1ccccc1)(c1ccccc1)c1ccccc1` belongs “inactive”; to `O=S(=O)(OCCOC(F)(F)F)C(F)(F)F`, “inactive”.
With `N=C(N)C(F)(F)C(F)(F)C(F)(F)C(F)(F)C(F)(F)C(F)(F)C(F)(F)F`, the outcome was inactive.
The same measure, in the same setting: then `Cc1cccc(N(C)C)c1`, with “inactive”; and `C#C[C@]1(O)CC[C@H]2[C@@H]3CCc4cc(OC)ccc4[C@H]3CC[C@@]21C`, with “inactive”.
Regarding `CS(C)(=O)=O`, the call was inactive.
Take `Nc1ccc([N+](=O)[O-])cc1O`: the result was inactive.
As to `FC(F)(F)C(F)(F)C(F)(F)C(F)(F)C(F)(F)C(F)(F)CCS`, the outcome was inactive.
The same measure, in the same setting: then `NC(=O)C(F)(F)C(F)(F)C(F)(F)C(F)(F)F`, with “inactive”.
For `FC(F)(F)C(F)(F)C(F)(F)CI`, the result was inactive.
Same read-out and setting: to `CC/C=C\CCOC(C)=O` belongs “inactive”.
Regarding `O=C(C=Cc1ccccc1)OCC=Cc1ccccc1`, the result was inactive.
With `[Co]`, the call was inactive.
On to `CC(C)OC(=O)c1ccccc1C(=O)OC(C)C`, for which the outcome was inactive.
As for `C=C(C)C(=O)OCC(F)(F)C(F)(F)C(F)(F)F`, the outcome was inactive.
With `O=C(O)C(F)(F)C(F)(F)C(F)(F)C(F)(F)C(F)(F)C(F)(F)C(F)(F)C(F)(F)Cl`, the call was inactive.
